Reference: PubChem BioAssay AID1117353 (Cheminformatics & Chemogenomics Research Group (CCRG), …, 2015)
Calls of active or inactive are those of the source. Rule as the data show it: active = inhibition above about 50%; inactive = the rest.

These compounds were tested against Vascular endothelial growth factor receptor 2 (Homo sapiens) (UniProt P35968) (assay: VEGFR2 inhibitors, primary assay, biochemical, Homo sapiens, LANCE Ultra TR-FRET, NPC library (AID 1117353)). Conditions: LANCE Ultra TR-FRET kinase assay; series mostly up to 20 µM; inhibition: at the top concentration.
Sequence of Vascular endothelial growth factor receptor 2 (Homo sapiens) (P35968 whole entry, looked up): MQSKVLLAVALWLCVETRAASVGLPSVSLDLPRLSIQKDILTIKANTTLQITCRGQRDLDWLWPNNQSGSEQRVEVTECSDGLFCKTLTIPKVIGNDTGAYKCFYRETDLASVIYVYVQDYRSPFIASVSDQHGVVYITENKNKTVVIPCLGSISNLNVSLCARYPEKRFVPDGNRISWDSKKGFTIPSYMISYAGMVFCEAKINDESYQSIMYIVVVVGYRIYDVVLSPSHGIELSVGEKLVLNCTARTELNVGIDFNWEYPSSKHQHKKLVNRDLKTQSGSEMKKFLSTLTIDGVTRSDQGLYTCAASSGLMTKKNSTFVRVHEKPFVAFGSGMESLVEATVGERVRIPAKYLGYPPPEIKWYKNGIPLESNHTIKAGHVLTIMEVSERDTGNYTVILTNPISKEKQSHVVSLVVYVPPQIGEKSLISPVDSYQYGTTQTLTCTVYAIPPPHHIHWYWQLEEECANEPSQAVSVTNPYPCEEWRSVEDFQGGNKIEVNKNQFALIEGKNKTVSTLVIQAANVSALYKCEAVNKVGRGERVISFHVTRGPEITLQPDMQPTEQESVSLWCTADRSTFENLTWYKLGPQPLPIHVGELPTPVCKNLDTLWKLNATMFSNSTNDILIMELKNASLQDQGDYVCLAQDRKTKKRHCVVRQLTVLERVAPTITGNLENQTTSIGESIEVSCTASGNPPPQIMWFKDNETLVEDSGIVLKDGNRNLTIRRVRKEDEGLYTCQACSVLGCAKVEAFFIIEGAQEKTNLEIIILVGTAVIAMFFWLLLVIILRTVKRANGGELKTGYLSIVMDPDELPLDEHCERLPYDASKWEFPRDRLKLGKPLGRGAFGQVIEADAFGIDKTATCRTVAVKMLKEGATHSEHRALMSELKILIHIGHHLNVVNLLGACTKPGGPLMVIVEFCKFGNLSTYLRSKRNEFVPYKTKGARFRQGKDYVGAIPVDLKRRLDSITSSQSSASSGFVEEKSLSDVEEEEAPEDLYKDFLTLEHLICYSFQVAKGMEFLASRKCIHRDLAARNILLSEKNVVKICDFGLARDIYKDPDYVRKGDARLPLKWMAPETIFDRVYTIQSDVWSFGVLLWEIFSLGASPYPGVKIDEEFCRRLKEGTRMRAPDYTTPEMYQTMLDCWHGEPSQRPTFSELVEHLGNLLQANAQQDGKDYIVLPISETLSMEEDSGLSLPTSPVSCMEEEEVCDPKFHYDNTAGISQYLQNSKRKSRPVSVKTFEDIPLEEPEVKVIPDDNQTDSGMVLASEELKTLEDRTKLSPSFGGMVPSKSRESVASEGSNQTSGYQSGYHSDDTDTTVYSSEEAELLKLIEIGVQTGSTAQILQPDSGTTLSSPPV

| SMILES | inhibition |
| --- | --- |
| C=C(C)[C@H]1Cc2c(ccc3c2O[C@@H]2COc4cc(OC)c(OC)cc4[C@@H]2C3=O)O1 | 17.2% (inactive) |
| O=C(CCl)c1ccc(Cl)cc1Cl | -9.46% (inactive) |
| Cc1ccc([N+](=O)[O-])[c]2c1[O][Hg]2 | 43.9% (inactive) |
